Source: PubChem BioAssay (NCATS)
Values joined by “and” are separate entries in the source; they are usually repeats but may differ in a detail not shown here. Identical values can stand only once. Inconclusive results are not listed. Active and inactive are the calls of the source. Unless noted, the call rests on the fitted dose curve.

Columns and labels:
[1] = Cell Viability - BJ (AID 421); conditions: BJ fibroblast viability, qHTS;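 further: potency means the concentration at half of the fitted maximal effect; cells exposed to compound for 40 hours at 37 °C before readout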
In short: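 Quantitative HTS: ATP depletion in BJ cells after 40 hr compound exposure in complete culture medium, detected with CellTiter-Glo; AC50 from standard Hill fits.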

[2] = Cell Viability - Hek293 (AID 427;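 active means compounds whose dose-response curve shows a full or clear partial loss of cell viability, called from curve shape rather than a numeric limit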;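 further: potency means the concentration at half of the fitted maximal effect; cells exposed to compound for 40 hours at 37 °C before reading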); conditions: qHTS
In short: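 AC50 values derive from Hill-modelled concentration-response of ATP-based luminescence, normalized between DMSO-only and 100 uM tamoxifen controls. Cells were exposed in complete culture medium for 40 hr at 37 °C before detection.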

[3] = Cell Viability - MRC5 (AID 434); conditions: MRC5 lung fibroblast viability, qHTS;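 further: potency means the concentration at half of the fitted maximal effect; potency reflects cytotoxicity seen as loss of intracellular ATP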
In short: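 AC50 values come from Hill-equation fits of intracellular ATP loss, measured by CellTiter-Glo luminescence. Normal lung fibroblasts (MRC5) had 40 hr compound treatment at 37 C, normalized between DMSO and 100 uM tamoxifen.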

[4] = Cell Viability - Jurkat (AID 426;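 active means dose-dependent loss of cell ATP signal giving a full or clear fitted curve, ranked by lower potency value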;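 further: potency means the concentration at half of the fitted maximal effect; cells exposed to compound for 40 hours at 37 °C before ATP read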); conditions: qHTS
In short: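 Cells of the human T-cell leukemia line Jurkat (E6-1) are seeded at 5000 per well, treated with compound across a concentration range for 40 hours at 37 °C, then lysed with CellTiter-Glo; luminescence reports ATP.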

[5] = Cell Viability - HepG2 (AID 433); conditions: qHTS;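 further: potency means the concentration at half of the fitted maximal effect; potency for ATP loss meaning cytotoxicity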
In short: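 Cytotoxicity is scored as loss of intracellular ATP in HepG2 cells exposed to compounds for 40 h. Concentration-response curves, normalized to DMSO and 100 uM tamoxifen, give AC50 values.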

[6] = NFAT Signaling Pathway (AID 444; active means well fitted curve in either direction with a large enough effect, not every such curve was filed as active;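 further: carbachol stimulus at about its EC50 of 1 µM final; on the % scale 0 is the no-effect control and ±100 the full control effect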); conditions: Jurkat NFAT-bla M1, carbachol, beta-lactamase ratio, 5 h; at 38 µM (top of the series) unless noted
In short: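 Read-out: CCF4 FRET ratio (460 nm/530 nm) after 1 h RT dye loading, used for %activity and AC50 from titration series. Cells: Jurkat NFAT-β-lactamase/M1 line, treated with compound plus 1 uM carbachol for 5 h, 37 °C.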

[7] = Stat Signaling Pathway (AID 446; active means well fitted curve in either direction with a large enough effect, not every such curve was filed as active;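 further: ME-180 cervical cancer cells given 40 pM IL-6 alongside compound; SIE-controlled beta-lactamase reporter measured as 460/530 nm FRET emission ratio; on the % scale 0 is the no-effect control and ±100 the full control effect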); conditions: ME-180 (cervical carcinoma) SIE beta-lactamase reporter, IL-6 stimulated, 5 h
In short: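 Overnight-plated ME-180 cells bearing a STAT Inducible Element beta-lactamase reporter; 5 h co-exposure to compound and 40 pM IL-6; values normalized to 300 pM IL-6 and 125 nM JAK inhibitor controls.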

[8] = target: Cytochrome P450 1A2 (Homo sapiens) (UniProt P05177); experiment: p450-cyp1a2 (AID 410); conditions: recombinant CYP1A2, luciferin-ME demethylation, luminescence; series mostly up to 57 µM; further: potency means the concentration at half of the fitted maximal effect
In short: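 O-Demethylation of luciferin 6' methyl ether by human CYP1A2 is monitored as luciferase luminescence. Substrate sits at Km (100uM); enzyme is 20nM. Values are scaled to 57 uM furafylline as maximal inhibition.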

Chain of Cytochrome P450 1A2 (Homo sapiens) (P05177 whole entry, looked up): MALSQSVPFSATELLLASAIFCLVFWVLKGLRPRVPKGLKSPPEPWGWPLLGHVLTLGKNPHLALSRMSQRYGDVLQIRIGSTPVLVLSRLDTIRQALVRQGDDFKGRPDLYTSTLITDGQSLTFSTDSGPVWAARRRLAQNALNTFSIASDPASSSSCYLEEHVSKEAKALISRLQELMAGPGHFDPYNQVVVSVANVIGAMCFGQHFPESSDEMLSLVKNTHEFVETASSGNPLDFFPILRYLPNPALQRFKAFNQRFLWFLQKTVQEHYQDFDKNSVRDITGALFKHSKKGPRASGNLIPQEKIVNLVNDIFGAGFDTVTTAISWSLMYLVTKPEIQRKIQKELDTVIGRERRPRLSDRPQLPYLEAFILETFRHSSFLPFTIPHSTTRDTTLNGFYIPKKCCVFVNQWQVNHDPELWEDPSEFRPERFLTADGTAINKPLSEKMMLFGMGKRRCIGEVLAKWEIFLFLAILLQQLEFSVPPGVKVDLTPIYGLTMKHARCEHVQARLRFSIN

CN(C)c1ccc(N=NS(=O)(=O)O)cc1
inactive: Potency [1] > 92 µM | Potency [2] > 92 µM | Potency [3] > 92 µM

NCCO
inactive: Potency [1] > 92 µM | Potency [4] > 92 µM | Potency [2] > 92 µM | Potency [5] > 92 µM | Potency [3] > 92 µM

CN1CCC[C@H]1c1cccnc1
inactive: Potency [1] > 92 µM | Potency [4] > 92 µM | Potency [2] > 92 µM | Potency [5] > 92 µM | Potency [3] > 92 µM

S=c1[nH]c2ccccc2s1
inactive: Potency [1] > 92 µM | Potency [4] > 92 µM | Potency [2] > 92 µM | Potency [5] > 92 µM | Potency [3] > 92 µM

O=C(O)c1cc(O)c(O)c(O)c1
inactive: Potency [1] > 92 µM | Potency [5] > 92 µM | Potency [3] > 92 µM

CN(C)CCC(c1ccc(Cl)cc1)c1ccccn1 (stereo unspecified)
inactive: Potency [1] > 92 µM | Potency [4] > 92 µM | Potency [2] > 92 µM | Potency [5] > 92 µM | Potency [3] > 92 µM

Nc1ccc(O)c([N+](=O)[O-])c1
inactive: Potency [1] > 92 µM | Potency [4] 20.7 µM | Potency [2] > 92 µM | Potency [5] > 92 µM | Potency [3] > 92 µM

O=C(O)/C=C\C(=O)O
inactive: Potency [1] > 92 µM | Potency [4] > 92 µM | Potency [2] > 92 µM | Potency [5] > 92 µM | Potency [3] > 92 µM

O=C(O)c1cc(=O)c2ccccc2[nH]1
inactive: activity change, negative = inhibition [6] 13.2%

OC[C@H]1O[C@@H](n2cnc3c(Nc4ccccc4)ncnc32)[C@H](O)[C@@H]1O
inactive: activity change, negative = inhibition [6] 4.47% [at 17.2 µM] | activity, negative = inhibition ([7]; at 17.2 µM (top of the series)) 17.7%

CC(C)NCC(O)COc1cccc2ccccc12 (stereo unspecified)
inactive: Potency [1] > 92 µM | Potency [2] > 92 µM | Potency [5] > 92 µM | Potency [3] > 92 µM

Cc1nc2sccn2c(=O)c1CCN1CCC(=C(c2ccccc2)c2ccc(F)cc2)CC1
inactive: activity, negative = inhibition ([7]; at 17.2 µM (top of the series)) -13.7% | activity, negative = inhibition ([7]; at 38 µM (top of the series)) 13.4%

O=C(Nc1ccccc1)c1cc([N+](=O)[O-])ccc1Cl
inactive: activity change, negative = inhibition [6] -5% | activity, negative = inhibition ([7]; at 38 µM (top of the series)) -18.8%
active: Potency [8] 5.01 µM and 631 nM

c1ccc2sc(SSc3nc4ccccc4s3)nc2c1
inactive: Potency [1] > 92 µM | Potency [4] > 92 µM | Potency [2] > 92 µM | Potency [5] > 92 µM | Potency [3] > 92 µM

O=C(O)Cc1ccc(-c2ccccc2)cc1
inactive: activity change, negative = inhibition [6] -2.29% [at 17.2 µM] and -12.1% [at 17.2 µM] | activity, negative = inhibition ([7]; at 17.2 µM (top of the series)) -10.3% and 7.71%

CC1(C)S[C@@H]2[C@H](NC(=O)[C@H](N)c3ccccc3)C(=O)N2[C@H]1C(=O)O
inactive: Potency [1] > 92 µM | Potency [4] > 92 µM | Potency [2] > 92 µM | Potency [5] > 92 µM | Potency [3] > 92 µM | activity change, negative = inhibition [6] 3.92% [at 17.2 µM] | activity, negative = inhibition ([7]; at 17.2 µM (top of the series)) 1.21%

Ic1ccc(N2CCN(Cc3c[nH]c4ncccc34)CC2)cc1
inactive: activity change, negative = inhibition [6] 0.65% | activity, negative = inhibition ([7]; at 38 µM (top of the series)) -23%

CCCCCCCCCCCCCCCCCC(=O)O
inactive: Potency [1] > 92 µM | Potency [4] > 92 µM | Potency [2] > 92 µM | Potency [5] > 92 µM | Potency [3] > 92 µM

O=c1[nH]c2ccccc2n1CCCN1CCN(C(c2ccccc2)c2ccccc2)CC1
inactive: activity, negative = inhibition ([7]; at 17.2 µM (top of the series)) -2.06%
active: Potency [8] 25.1 µM

CCCSc1ccc2nc(NC(=O)OC)[nH]c2c1
inactive: activity, negative = inhibition ([7]; at 17.2 µM (top of the series)) -7.64% and -2.74%
active: Potency [8] 0.398 µM

N=C1N=C(N)c2cc3ccccc3cc21
active: Potency [1] 62.7 µM | Potency [4] 32.2 µM | Potency [5] 54.6 µM

O=c1[nH]c2cc(Cl)c(Cl)cc2[nH]c1=O
inactive: activity change, negative = inhibition [6] 4.68% | activity, negative = inhibition ([7]; at 38 µM (top of the series)) -0.584%

COc1cc(CNC(=O)CCCC/C=C/C(C)C)ccc1O
inactive: Potency [1] > 92 µM | Potency [4] > 92 µM | Potency [2] > 92 µM | Potency [5] > 92 µM | Potency [3] > 92 µM

C#C[C@]1(O)CC[C@H]2[C@@H]3CCc4cc(O)ccc4[C@H]3CC[C@@]21C
inactive: Potency [1] > 92 µM | Potency [2] > 92 µM | Potency [5] > 92 µM

CCCOC(=O)c1ccc(O)cc1
inactive: Potency [1] > 92 µM | Potency [4] > 92 µM | Potency [2] > 92 µM | Potency [5] > 92 µM | Potency [3] > 92 µM
